# Screens (PubChem BioAssay)
# Shown are actives, neighbours in structure and some others; about 4.8% of the full set was active somewhere.
# DAX1 inh-1 = inhibits human nuclear receptor DAX1; HEK293 Gal4-DAX1 luciferase reporter, luminescence; inhibition, % at 6.75 µM; 340,000 tested, 0.99% active; AID 504766;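 active = inhibition above the mean over all tested compounds plus 3 SD, cut at about 4.2% in these data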;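 note: inhibition shows as a rise in luminescence from relieved DAX1 repression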
# Target sequence (P51843 207-470 limits assumed): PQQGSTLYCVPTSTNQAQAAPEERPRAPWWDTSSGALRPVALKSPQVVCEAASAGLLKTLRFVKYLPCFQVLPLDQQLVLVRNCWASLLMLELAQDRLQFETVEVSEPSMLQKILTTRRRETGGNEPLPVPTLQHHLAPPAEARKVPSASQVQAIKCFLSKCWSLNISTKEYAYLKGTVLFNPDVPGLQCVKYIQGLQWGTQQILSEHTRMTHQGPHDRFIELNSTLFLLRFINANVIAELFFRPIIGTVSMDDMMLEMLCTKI
# ssDAF12 agonist = activators of S. stercoralis DAF-12 nuclear receptor | activation, % at 6.8 µM | HEK293 ssDAF-12/GRIP1 lit1-tk-luc reporter, luminescence; % of 3 µM dafachronic acid response | 370,000 tested, 1% active;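 active = activation above the mean over all tested compounds plus 3 SD, cut at about 0.9% in these data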
# DAX1 inh-2 = inhibitors of DAX1 repression of SF-1 activated StAR promoter | HEK293T StAR-luciferase reporter, SF-1/DAX-1 repression relief | inhibition, % at 6.8 µM | 370,000 tested, 1.1% active | AID 652010;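 active = inhibition above the mean over all tested compounds plus 3 SD, cut at about 3.6% in these data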;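 note: higher inhibition means more luminescence from relief of DAX-1 repression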
# hgDAF12 agonist = activates the H. glycines DAF-12 receptor ligand-binding domain; HEK293 GAL4-hgDAF12 UAS-luciferase reporter, agonist luminescence; normalized to butyrate control; activation, % at 6.8 µM; 370,000 tested, 1.8% active; AID 687014;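 active = activation above a cutoff set at the mean of all screened compounds plus 3 SD, cut at about 10% in these data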
# hcDAF-12 act = activators of H. contortus DAF-12 nuclear receptor | HEK293 hcDAF-12 lit1-tk-luc reporter, luminescence; 0% DMSO, 100% Δ7-dafachronic acid | activation, % at 6.8 µM | 370,000 tested, 1.4% active;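 active = activation above the mean of all tested compounds plus 3 SD, cut at about 5.5% in these data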
# SMARCA2 act = increases SMARCA2 function in MMTV reporter cells | 370,000 tested, 1% active | activation, % at 9.1 µM | MG213 cells, MMTV-luciferase reporter, dexamethasone, overnight; in the data active = activation above about 7.8%
# SMARCA2 act conf = confirmation of SMARCA2 (BRM) function activators | shares compounds with SMARCA2 act | MG213 cells, MMTV-luciferase with dexamethasone, luminescence, overnight; MG213 cells expressing E1A, Rb sequestered; DMSO wells 0%, reference activator 100% | activation, % at 9.1 µM | 3,500 tested, 30% active;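 active = activation above its plate's cutoff, the mean activation of tested wells plus 3 SD, cut at about 7.9% in these data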
# GAL4-VP16 Luc = activates GAL4-VP16 luciferase, flagging SMARCA2 activator hits; AID 686939; HEK293 GAL4-VP16 pG5luc reporter, luciferase luminescence; scaled: DMSO wells 0%, SAHA wells 100%; 3,500 tested, 41% active; shares compounds with SMARCA2 act; activation, % at 9.1 µM;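 active = activation above the solvent-only control well mean plus 3 SD, averaged across control plates, cut at about 5.2% in these data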
# Numbers stand for hits; – = inactive; · = no result shown.
SMILES,DAX1 inh-1,ssDAF12 agonist,DAX1 inh-2,hgDAF12 agonist,hcDAF-12 act,SMARCA2 act,SMARCA2 act conf,GAL4-VP16 Luc
Cc1ccccc1-c1cc(C(=O)NCc2ccc(OC(F)(F)F)cc2)nn1CC1CC(c2cccc([N+](=O)[O-])c2)=NO1 (stereo unspecified),–,–,–,–,–,–,·,·
CCC1S/C(=N/N=C/c2ccco2)N(Cc2ccccc2C)C1=O (stereo unspecified),–,–,–,–,–,–,·,·
CC1CCC2(CC1)NC(=O)N(CC(=O)Nc1ccc3c(c1)OCCO3)C2=O (stereo unspecified),–,–,–,–,–,12,10,–
CCCC(=O)Nc1nnc(-c2ccc3c(c2)OCCO3)o1,–,–,–,–,–,10,–,–
CNS(=O)(=O)c1ccc2nc(NC(=O)c3ccc(N4C(=O)CCC4=O)cc3)sc2c1,–,–,–,–,–,–,·,·
CCOc1ccccc1N(CC(=O)NCc1ccccc1)C(=O)CCC(=O)Nc1cc(C)ccn1,–,–,–,–,–,–,·,·
COc1ccc(C(=O)Nc2ccnn2C2CCN(C(=O)c3cnsn3)CC2)cc1,–,–,–,–,–,8.9,–,–
Cc1cc(C)c2nc3nc(C)c(C)cc3c(N)c2c1,–,–,–,–,–,17,50,–
Cc1ccc(C(=O)/C=C/c2ccc3c(c2)OCO3)o1,–,–,–,–,–,11,9.4,–
COC(=O)CCN1CCN(S(=O)(=O)c2cccc(Br)c2)CC1,–,–,–,–,–,–,·,·
CN(C)CCN(C(=O)c1ccc2ccccc2c1)c1nc2cc3c(cc2s1)OCO3,–,–,–,–,–,11,–,–
C/C(=N\N=c1/sc2ccccc2n1C)c1ccccn1,–,–,–,–,–,8.1,–,7.5
CN1CCN(c2ccc(Nc3ccnc4cc(Cl)ccc34)cc2)CC1,–,–,–,–,–,16.2,28.3,–
CC(C)C(Cl)=NOC(=O)Nc1ccc(S(N)(=O)=O)cc1,–,–,–,–,–,47,–,–
CCCOc1ccc(/C=N/Nc2ccccn2)cc1OC,–,–,–,–,–,–,·,·
O=C(CC1C(=O)NCCN1Cc1ccc(F)cc1)NC1CCCCCCC1 (stereo unspecified),–,–,–,–,–,–,·,·
O=C(Cc1cccs1)NCc1cccc(Br)c1,–,–,–,–,–,9.2,–,7.8
COc1ccc2sc3cccc(NCCN(C)C)c3c(=O)c2c1,·,–,–,–,–,29,40,–
CCCN(/C=N/c1sc2c(c1C#N)CCCCC2)CCC,–,–,–,–,–,15,–,–
COc1ccc(Br)cc1CNCCSc1nnnn1C,–,–,–,–,–,–,·,·
O=C1C=CC(O)C2(CO)OC12 (stereo unspecified),–,–,–,–,–,12,–,–
CCOC(=O)c1c(C)[nH]c(C)c1S(=O)(=O)NCCc1ccc(SC)cc1,–,–,–,–,–,12,–,–
O=c1c2cc(F)ccc2sn1-c1ccccc1Cl,–,–,–,–,–,9.0,–,–
O=C(Nc1cc(Cl)ccc1Oc1ccccc1)c1ccccc1F,–,–,–,–,–,8.9,–,–
O=C(NCc1ccccc1)c1cccc(COc2cccc(Cl)c2)c1,–,–,–,–,–,–,·,·
SMILES,DAX1 inh-1,ssDAF12 agonist,DAX1 inh-2,hgDAF12 agonist,hcDAF-12 act,SMARCA2 act,SMARCA2 act conf,GAL4-VP16 Luc
CCNc1nc(NCC)n2c(SCC(=O)Nc3ccccc3OC(F)F)nnc2n1,–,–,–,–,–,–,·,·
COc1ccccc1CNCC(=O)Nc1ccc(N2CCOCC2)cc1,–,–,–,–,–,–,·,·
COc1ccc(C2=NOC(C(=O)Nc3cc(Br)ccc3O)C2)cc1OC (stereo unspecified),–,–,–,–,–,8.6,–,–
CCOCCOC(=O)C1=C(C)NC2=C(C(=O)CC(c3cccs3)C2)C1c1ccsc1 (stereo unspecified),–,–,–,–,–,–,·,·
Nc1sccc1C(=O)NC1CC1,·,–,–,–,–,–,·,·
Cc1ccc(NC2=NCC(=O)N2C2CCCC2)cc1C,–,–,–,–,–,–,·,·
Cc1cc(C(=O)OCC(=O)c2ccc3c(c2)OCCO3)c(C)o1,–,–,–,–,–,8.1,–,–
CCCCn1c(=N)n(CC(=O)c2ccc(OC)cc2)c2ccccc21,·,–,–,–,–,9.4,20,–
CC(C)c1ccc(CNC(=O)C(=O)NCCCn2ccnc2)cc1,–,–,–,–,–,–,·,·
O=C(COC(=O)c1ccc(Cl)nc1)Nc1ccc2c(c1)CCC2,–,–,–,–,–,9.1,–,–
COc1ccc2[nH]c(C)c(CCN3C(=O)OC(C)(C)C3(C)O)c2c1 (stereo unspecified),–,–,–,–,–,–,·,·
CCOc1ccc(NC(=S)NNC(=O)CC(C)O)cc1 (stereo unspecified),–,–,–,–,–,–,·,·
CCN1CCN(c2cc(C)c3cc(NC(=S)N4CCN(c5ccccc5)CC4)ccc3n2)CC1,–,–,–,–,–,9.1,26,–
COCCn1c(C)cc(C(=O)COC(=O)c2ccc[nH]c2=O)c1C,–,–,–,–,–,–,·,·
CCN(CC)CCCn1c(=S)[nH]c2cc(Cl)ccc2c1=O,–,–,–,–,–,–,·,·
Cc1ccc(S(=O)(=O)CCC(=O)OCC(=O)Nc2cc(S(=O)(=O)N3CCOCC3)ccc2Cl)cc1,–,–,–,–,–,–,·,·
COc1ccc(NC(=O)Nc2nnc(-c3cccs3)s2)cc1,–,–,–,–,–,–,·,·
COc1ccc(Cn2cc(CN3CC(N4CCN(CCO)CC4)CS3(=O)=O)nn2)cc1 (stereo unspecified),·,–,–,–,–,–,·,·
CC(=O)Nc1nnc(Cc2ccccc2)s1,–,–,–,–,–,12.8,–,–
O=C(CCc1nnc(CCCc2ccccc2)o1)NCCN1CCOC1=O,–,–,–,–,–,–,·,·
Cn1cccc1CC(=O)NNC(=S)Nc1ccccc1Cl,–,–,–,–,–,8.3,–,–
O=C1NC(=Nc2ccccc2)S/C1=C\C=C\c1ccco1,–,–,–,–,–,–,·,·
O=C1CC2(CCCCC2)CC(=O)N1CCc1ccccc1,–,–,–,–,–,8.0,–,–
CCOC(=O)c1cnc(SCC(=O)c2ccccc2)nc1N,–,–,–,–,–,14,13,9.0
